Results taken from PubChem BioAssay AID1745857 (National Center for Advancing Translational Sciences (NCATS), 2022).
Out of some 120,000 compounds screened, about 370 (0.31%) were called active. Where a call stands in place of a potency, no number is given. Roughly 4% stayed inconclusive and do not appear here. Only a selection was taken, and actives are over-represented in it overall. Values without a mark were called inactive. Calls come from the whole dose curve.

test: Primary qHTS Assay for Foot and Mouth Disease Virus Antivirals against NCGC Sytravon and CBC Compound Libraries: Renilla Luciferase Signal; settings: FMDV replicon cells; series mostly up to 57.5 µM; note: nearly all actives have a fitted effect of over 55% in size
Potency is the fitted concentration of half-maximal effect.

SMILES	Potency	activity change, negative = inhibition
Cc1cccc(NC(=O)c2cccc3ncccc23)c1	inactive	
O=C(CN1CCCC(C(F)(F)F)C1)Nc1cccc2ncccc12 (stereo not drawn)	inactive	
Cc1ccc(CC(=O)NCc2ccc(COC(C)C)cc2)cc1	inactive	
CCN(CC)CCCNC(=O)C(=O)Nc1cccc2[nH]ccc12	inactive	
COc1ccc(OC)c(C(O)c2nc3ccccc3n2C)c1 (stereo not drawn)	inactive	
CCOc1ccc(-c2noc(-c3nnn(-c4ccc(C(C)C)cc4)c3N)n2)cc1	inactive	
CCOC(=O)c1cnc(Nc2ccccc2)c2ccccc12	inactive	
CSCCCNC(=S)NNC(N)=O	inactive	
COc1ccc(C(=O)/C(=C/c2ccncc2)c2nc3ccccc3o2)cc1OC	15.8 µM (active)	
C#CCN([C@H](C(=O)OC)C(C)CC)S(=O)(=O)c1ccccc1Br (stereo partly drawn)	inactive	
CCCN(CC(=O)Nc1cccc(C(=O)NC2CC2)c1)Cc1nnc(-c2cccs2)o1	inactive	
COc1ccc(C2CC(=O)Nc3c2c(=O)nc2c(C)cccn32)cc1OC (stereo not drawn)	inactive	
Cc1cccc(OCCn2cc(S(=O)(=O)N3CCCC3)ccc2=O)c1	inactive	
COc1ccc(CNC(=O)NCc2noc3ccc(C)cc23)cc1	inactive	
C=C(C)CN1CCN(c2oc(C3CC3)nc2C#N)CC1	inactive	
CCOc1ccccc1NC(=O)N1CCC2(CC1)c1cccn1-c1ccc(C)cc1N2CC	inactive	
CC(C)NC(=O)CN1CCCN(C(=O)c2cc3ccccc3n2C)CC1	inactive	
O=C1CCSc2c1cccc2C(=O)NCc1ccccc1Cl	inactive	
CS(=O)(=O)N(CC(=O)N1CCc2ccccc2C1)c1cc(C(F)(F)F)ccc1Cl	inactive	
Cc1c(-c2ccccc2)oc2c(C(=O)OCC(=O)C(C)(C)C)cccc2c1=O	inactive	
N#Cc1cn(C2CC2)c(=O)n(Cc2coc(-c3cccc(Cl)c3)n2)c1=O	inactive	
Cc1nc(-c2ccc(F)cc2)sc1C(=O)N[C@H](C(=O)O)C(C)C	inactive	

SMILES	Potency	activity change, negative = inhibition
COC1CC(OC2CCC3(C=O)[C@H]4CCC5(C)C(C6=CC(=O)OC6)CCC5(O)[C@@H]4CCC3(O)C2)OC(C)C1O (stereo partly drawn)	0.398 µM (active)	
Brc1ccc(/C=N/Nc2nc3ccccc3c3ccccc23)cc1	inactive	
CC(C)(C)c1ccc2c(c1)OCCOCCOCCOc1ccc(C(C)(C)C)cc1OCCOCCOCCO2	25.1 µM (active)	
CCOCCCNc1oc(-c2ccc(S(=O)(=O)N(C)C)cc2)nc1C#N	inactive	
COc1ccc(NC(=O)COC(=O)c2nn(C)c(=O)c3ccccc23)cc1Cl	inactive	
Cn1c(=O)c2c(ncn2CC(=O)NCCc2cccc(F)c2)n(C)c1=O	inactive	
Cc1sc2nc(CN3CCOCC3)nc(N(C)CC(=O)Nc3ccc(F)cc3)c2c1C	inactive	
Cc1ncsc1C(=O)NCc1ccc(N2CCCCCC2)nc1	12.6 µM (active)	
COc1ccc(Nc2nc(-c3ccc(NC(C)=O)cc3)cs2)cc1	inactive	
Cc1[nH]c2ccccc2c1C(C(=O)O)N1CCN(Cc2ccccn2)CC1 (stereo not drawn)	inactive	
C#CC[N+]1(C)C(C)CCCC1C (stereo not drawn)	inactive	
c1ccc(N2CCN(c3nc(N4CCCCC4)nc4nccnc34)CC2)cc1	inactive	
COC(=O)c1ccc(C(=O)NCc2ccccc2C)cc1	inactive	
COc1ccccc1NC(=O)C(=O)NCC(c1cccnc1)N1CCN(c2ccccc2F)CC1 (stereo not drawn)	inactive	
Cc1ccc(NC(=O)Cn2cc(/C=C3\NC(=O)NC3=O)c3ccccc32)cc1	inactive	
Cc1csc(/C(C#N)=C\NC2CC(C)(C)NC(C)(C)C2)n1	inactive	
O=C(CCc1ncc(-c2ccc(F)cc2)o1)NCC(c1ccccc1)N1CCCC1 (stereo not drawn)	inactive	
O=C(Cc1c[nH]c2ccccc12)N1CCN(C(=O)c2ccccc2)CC1	inactive	
O=C(NCc1ccc2c(c1)CCN2C(=O)c1ccccc1)c1ccccc1	inactive	
CCOC(=O)C1=C(CNCc2ccc(C)cc2)NC(=O)NC1c1ccc(Cl)cc1 (stereo not drawn)	inactive	
Cc1ccc(CC(=O)N(C)CC(=O)N(CC(C)C)c2c(N)n(CC(C)C)c(=O)[nH]c2=O)cc1C	inactive	
COC(=O)c1[nH]c2ccc(F)cc2c1NC(=O)CCN1CCC(C)CC1	inactive	

SMILES	Potency	activity change, negative = inhibition
CCN(C(=O)Cn1c(CN2CCOCC2)nc2ccccc21)c1ccccc1	inactive	
CC(C)Oc1ccc(C(O)(CC[N+](C)(C)C)C2CCCCC2)cc1 (stereo not drawn)	inactive	
O=C(Cc1ccc(F)cc1)Nc1c(NC2CCCCC2)c2ccccc2oc1=O	inactive	
O=C(OCc1cccnc1)c1nn(Cc2ccccc2)c(=O)c2ccccc12	inactive	
Cc1noc(C)c1S(=O)(=O)N(C)CC(=O)Nc1ccc(C(C)(C)C)cc1	inactive	
CCCNC(=O)c1ccc(NC(=O)CCc2ccccc2)cc1	inactive	
CCCCS(=O)C1CCCCC1OC(=O)c1ccccc1 (stereo not drawn)	inactive	
O=C(NCC1CC1)c1cc(-c2ccncc2)nc2ccccc12	inactive	
CC(C)COc1ccc(/C=C(\C#N)C(=O)Nc2ccccc2C(=O)O)cc1	inactive	
COc1ccc(Nc2nc3ccccc3nc2NS(=O)(=O)c2ccc(OC)cc2)cc1	inactive	
CCc1cccc(NC(=O)c2ccc3c(c2)NC(=O)CS3)c1	inactive	
CCc1cccc(-n2nnc(-c3nsc(NC(=O)c4ccc(C)cc4)n3)c2C)c1	inactive	
Cn1nc(CC(=O)Nc2cccc(Cl)c2)c2ccccc2c1=O	7.94 µM (active)	
O=C(Nc1ccc2oc(-c3cccc(Br)c3)nc2c1)c1cccs1	inactive	
CCc1nnsc1C(=O)NC(C)c1cccc(OC(C)C)c1 (stereo not drawn)	inactive	
Cc1cccc(NC(=O)CN2CCCN(c3ncc(C(F)(F)F)cc3Cl)CC2)c1	inactive	
Cc1ccc(-c2noc(Cn3cnc(C#N)n3)n2)cc1F	inactive	
CCOc1ccccc1OCC(=O)Nc1cccc2ncccc12	8.91 µM (active)	
Cc1ccc(C(=O)O)cc1S(N)(=O)=O	inactive	
CCC(C)NC(=O)CSc1ncc(-c2cccc(Br)c2)o1 (stereo not drawn)	inactive	
CCCCCCCCCOc1ccc(C(=O)c2ccccc2)cc1	inactive	
O=C(COc1ccc2c(c1)CCC2)OCC(=O)c1ccc2c(c1)OCCO2	inactive	

SMILES	Potency	activity change, negative = inhibition
CCCC(=O)Nc1nc2ccc(CCC(=O)NCc3cc(Br)ccc3OC)cc2s1	inactive	
Cc1cc2nc(/N=C(\N)NC(=O)Cc3ccccc3)nc(C)c2cc1C	inactive	
COc1ccc(Br)cc1COc1ccc(C#N)cc1	inactive	
COc1ccc(/C=C/c2ccc3cccc(O)c3n2)cc1OC	inactive	
O=C(NCc1cccnc1)C(=O)NCC(c1cccnc1)N1CCN(c2ccccc2)CC1 (stereo not drawn)	inactive	
COC(=O)COc1ccc2c(C)c(CC(=O)OC)c(=O)oc2c1C	inactive	
O=C(O)c1ccc(CNCc2ccco2)cc1	inactive	
O=C(Cc1cnc(-c2ccccc2F)s1)Nc1nccs1	inactive	
COc1ccc(C)cc1NC(=O)c1ccc2c(c1)NC(=O)CS2	inactive	
COc1ccc(OC)c(CCNC(=O)CSCc2cnn(-c3ccccc3)c2-n2cccc2)c1	inactive	
CC1CCN(S(=O)(=O)c2ccc3oc(=O)ccc3c2)CC1	inactive	
CCCCn1c(=O)[nH]c(=O)c2c1nc(CSc1nnc(-c3ccco3)n1C)n2CC	inactive	
CCOc1cccc2c(C)nc(Nc3nc(CSc4ccc(C)cc4)cc(=O)[nH]3)nc12	inactive	
COc1ccc(S(=O)(=O)N2CCC(C(=O)NCc3cccnc3)CC2)cc1	inactive	
COCCn1c(C)cc(C(=O)CSc2nnc(-c3ccccc3OC)n2-c2ccc(Cl)cc2)c1C		-11.3% [at 1.06 µM]
CC1(C)CC(=O)C2=C(C1)N(Cc1ccccc1)C(CCC1CCCCC1)=NC2(C(F)(F)F)C(F)(F)F	inactive	
O=C(NCc1cccs1)C1CCN(c2nccn3nc(-c4ccccc4)cc23)CC1	inactive	
CCc1ccc(/C=C/C(=O)c2cc3ccccc3oc2=O)cc1	inactive	
COC(=O)c1cc(NC(=O)CSc2nnc(Cc3ccc(OC)cc3)n2C)ccc1Cl	inactive	
COc1ccc(CNc2oc(-c3ccc(C)cc3)nc2C#N)cc1	inactive	
N#Cc1ccc(-c2ccc(OCc3ccccc3C#N)cc2)cc1	inactive	
CN(C)CCNC(C(=O)O)c1c[nH]c2cc(F)ccc12 (stereo not drawn)	inactive	

SMILES	Potency	activity change, negative = inhibition
O=C(COc1ccccc1)NCc1ccc2c(c1)CCN2C(=O)c1ccc(F)cc1	inactive	
CC(NCc1cccs1)C12CC3CC(CC(C3)C1)C2 (stereo not drawn)	inactive	
O=C(CC1(O)C(=O)N(CN2CCOCC2)c2ccccc21)c1ccc2ccccc2c1 (stereo not drawn)	inactive	
CCn1c(C)cc(C(=O)Cn2nc(C)c(C)c(C#N)c2=O)c1C	inactive	
Fc1cccc(-c2nc(COc3ccc4ccc(C(F)(F)F)nc4c3)co2)c1	inactive	
N#Cc1ccccc1COC(=O)c1ccccc1NCCO	inactive	
Cc1cc(C(C)(C)C)cc(C)c1CCNC(=O)c1ccc(NC(=O)CC#N)cc1		-11.7% [at 1.06 µM]
CCOC(=O)c1ccccc1NC(=O)COC(=O)c1ccc2c(c1)NC(=O)C(C)S2 (stereo not drawn)	inactive	
CCC(C)NC(=O)COc1ccc2c(C)cc(=O)oc2c1 (stereo not drawn)	inactive	
Cc1cccc(NC(=O)CSc2ncnc3ccccc23)c1	inactive	
COc1ccc(OC)c(C2c3c(n[nH]c3C)Nc3[nH]c(=O)[nH]c(=O)c32)c1 (stereo not drawn)	inactive	
COC(=O)c1ccc(C2C(c3ccccc3)=C(O)C(=O)N2c2ccc(Cl)cc2)cc1 (stereo not drawn)	inactive	
CCOC(=O)c1c(S(=O)(=O)Nc2cc(Cl)c(OC)cc2OC)c(C)n(C)c1C	inactive	
Cc1ccc(C)c(N2CCN(C(=O)C3CCC(CNS(=O)(=O)c4cccs4)CC3)CC2)c1 (stereo not drawn)	31.6 µM (active)	
O=C1c2ccccc2NC(c2cnc3ccccc3n2)N1c1ccc(F)cc1 (stereo not drawn)	inactive	
COc1cccc(CNC(=O)C2CCC(CNS(=O)(=O)c3cccs3)CC2)c1 (stereo not drawn)	inactive	
CC(C)Sc1c(C(C)C)cnc2c1c(=O)n(C)c(=O)n2C	inactive	
Cc1ccc(NCc2cc3ccc(C)cc3[nH]c2=O)c(C)c1	inactive	
Cc1[nH]n(-c2nc(-c3ccccc3)cs2)c(=O)c1CC(=O)Nc1cccc(Cl)c1	inactive	
CC(CC(=O)Nc1ccc(O)cc1)(C(=O)O)c1ccccc1 (stereo not drawn)	inactive	
